Experimental data as given in paper PMC4336329 (PLoS ONE, 2015).
About 14,000 (4.5%) of roughly 310,000 compounds showed an effect of 50% or more. Effects have a minus sign here. For the sample, strong results were picked, then their nearest neighbours and some compounds at random.

The compounds below were run against human ether-à-go-go-related gene (hERG) potassium channel (human, UniProt Q12809) (assay: primary screen, population patch clamp on CHO cells stably expressing hERG; higher = less effect of the substance).
human ether-à-go-go-related gene (hERG) potassium channel, sequence (Q12809 whole entry, looked up): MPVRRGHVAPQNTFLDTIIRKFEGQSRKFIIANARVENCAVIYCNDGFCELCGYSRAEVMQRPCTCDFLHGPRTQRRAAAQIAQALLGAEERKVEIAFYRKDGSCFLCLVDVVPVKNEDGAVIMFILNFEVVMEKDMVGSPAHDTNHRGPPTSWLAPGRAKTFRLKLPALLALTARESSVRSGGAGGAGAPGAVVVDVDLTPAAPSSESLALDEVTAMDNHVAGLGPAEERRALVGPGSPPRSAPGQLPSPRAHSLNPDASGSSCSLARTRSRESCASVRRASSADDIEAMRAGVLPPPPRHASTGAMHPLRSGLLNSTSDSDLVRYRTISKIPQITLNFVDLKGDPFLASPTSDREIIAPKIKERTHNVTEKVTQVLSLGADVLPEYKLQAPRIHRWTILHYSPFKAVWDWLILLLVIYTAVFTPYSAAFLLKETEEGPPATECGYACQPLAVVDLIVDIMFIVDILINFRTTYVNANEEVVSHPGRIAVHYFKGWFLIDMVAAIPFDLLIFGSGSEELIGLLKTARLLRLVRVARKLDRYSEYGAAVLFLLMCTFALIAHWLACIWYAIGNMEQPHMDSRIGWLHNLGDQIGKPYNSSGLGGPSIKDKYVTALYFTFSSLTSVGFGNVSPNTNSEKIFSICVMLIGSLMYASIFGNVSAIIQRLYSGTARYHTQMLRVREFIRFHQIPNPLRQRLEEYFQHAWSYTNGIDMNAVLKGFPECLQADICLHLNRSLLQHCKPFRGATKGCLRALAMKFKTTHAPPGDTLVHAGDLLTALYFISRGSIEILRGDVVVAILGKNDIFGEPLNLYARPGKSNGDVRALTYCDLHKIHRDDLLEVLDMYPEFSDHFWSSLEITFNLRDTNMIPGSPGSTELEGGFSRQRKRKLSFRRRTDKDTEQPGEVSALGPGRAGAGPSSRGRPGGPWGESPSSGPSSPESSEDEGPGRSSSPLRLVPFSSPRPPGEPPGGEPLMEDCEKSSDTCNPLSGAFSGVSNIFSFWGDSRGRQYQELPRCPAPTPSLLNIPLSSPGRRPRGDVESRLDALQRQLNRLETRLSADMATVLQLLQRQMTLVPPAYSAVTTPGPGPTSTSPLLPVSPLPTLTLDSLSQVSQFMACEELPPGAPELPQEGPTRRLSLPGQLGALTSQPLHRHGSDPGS
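Note: peak tail current of the secondary pulse compared with the same well before compound.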

Compound | hERG current change (%, negative = inhibition) at 10uM
CCN(CC)CCCn1c(=S)[nH]c2ccc(Cl)cc2c1=O | -63.7%
COc1cccc(NC(=S)N(Cc2ccc(C)cc2)Cc2ccccn2)c1 | -30.2%
COc1cc(C(=O)Nc2c(C(=O)N3CCOCC3)oc3ccccc23)cc(OC)c1OC | -10%
CCC(=O)N1N=C(c2ccc(Cl)cc2)CC1c1ccco1 (stereo not shown) | 0.74%
O=C(c1ccc(Cl)c(S(=O)(=O)N2CCOCC2)c1)N(Cc1nnc(-c2ccccc2Cl)o1)C1CC1 | -58.9%
Cc1cc(S(=O)(=O)NC(C)C)ccc1OCC(=O)N1CCN(Cc2ccc3c(c2)OCO3)CC1 | -27.6%
O=C(c1ccc2c3n(nc2c1)-c1ccccc1CO3)N1CCOCC1 | -8.48%
Cc1ccc(S(=O)(=O)N2CCN(C(=O)Cc3ccccc3)CC2)cc1C | -2.97%
Cc1ccc(-n2ncc3c(=O)[nH]c(SCC(=O)N4CCN(c5ccccc5)CC4)nc32)cc1 | 3.28%
CCCN(CCC)Cc1c(C(=O)N/N=C/c2ccncc2)nnn1-c1nonc1N | -64.1%
Cc1ccccc1S(=O)(=O)Cc1ccc(C(=O)NC2CCCCCC2)o1 | -31.9%
CS(=O)(=O)N1CCc2ccc(NC(=O)C3CCCO3)cc2C1 (stereo not shown) | 18.8%
Cc1[nH]c2ccccc2c1C(=O)COC(=O)C(C)C | -6.03%
Cc1ccc(NC(=O)c2cc(-c3ccccc3)n[nH]2)cc1 | 18.3%
COc1cccc(N2CCN(CC(=O)Nc3ccccc3C(=O)NCCc3ccccc3)CC2)c1 | 89.9%
Cc1cccc(C)c1N(CC(O)Cn1c2ccccc2c2ccccc21)S(C)(=O)=O (stereo not shown) | 18.6%
Cc1nc2sccn2c(=O)c1S(=O)(=O)NCCc1ccccc1 | -21.5%

Compound | hERG current change (%, negative = inhibition) at 10uM
O=C(c1ccc(N2CCCCC2)c([N+](=O)[O-])c1)N1CCN(S(=O)(=O)c2ccccc2)CC1 | -49.9%
COc1ccc(-c2nnn(CC(=O)c3ccc4c(c3)OCCO4)n2)cc1OC | 9.3%
CCOC(=O)c1ccc2c(c1)n(CCCS(=O)(=O)[O-])c(/C=C/c1ccc(Cl)cc1)[n+]2CC | -23.1%
O=C(O)CNC1=NCCCCC1 | 0.366%
N=c1c2c3c(sc2ncn1N)CCCCC3 | -12.6%
COc1ccc(-n2c(SCC(=O)Nc3ccc4c(c3)OCO4)nc3c(c2=O)SCC3)cc1 | -10.9%
CCc1cc(=O)oc2c(CNCc3ccc(OC)cc3OC)c(O)c(Cl)cc12.Cl | 13.3%
S=C(NCCCc1ccccc1)Nc1ccccc1Cl | 2.38%
Cc1cc(Cl)c(S(=O)(=O)NCc2cccnc2)cc1OCC(N)=O | 10.1%
CCOC(=O)C(C)Sc1nc2c(c(=O)[nH]c(=O)n2C)n1Cc1ccc(Cl)cc1 (stereo not shown) | -75%
Cc1ccc2nc(N3CCN(C(=O)c4ccc(F)cc4)CC3)c(C#N)cc2c1 | -73.6%
S=c1[nH]cnc2scc(-c3ccc(Br)cc3)c12 | 0.154%
NC(=O)CCCSc1nc2ccccc2[nH]1 | 13.3%
O=C1CCN(Cc2ccccc2)CCN1[C@H](COc1ccccc1)c1ccccc1 | -57.9%
CCOc1c(Cl)cc(C(=O)NCCN2CCCCC2)cc1Cl | -58.6%
CCCCC1=CC2=CC(=O)C(C)(OC(=O)CC)C(=O)C2=CN1c1ccccc1 (stereo not shown) | 1.5%
CCCCc1nc(SCC(=O)Nc2cccc(Cl)c2)n[nH]1 | -4.4%
